{"source": "PubChem BioAssay AID493169", "about": "(National Center for Advancing Translational Sciences (NCATS), 2011)", "note": "Records with an inconclusive call do not appear. A call without a number means that no potency is given here. Active and inactive are the calls of the source. The call rests on the fitted dose curve; in most records, active means well fitted inhibition curve with a large enough effect; inconclusive means small, poorly fitted or top-dose-only effect; inactive means flat fitted curve, though single readings scatter. Potency means the concentration at half of the fitted maximal effect."}
{"assay": "CHOP2 Reporter Counterscreen Assay for Inhibitors of Ubiquitin-specific Protease USP2a;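 further: activated enterokinase alone at 50 pM in a cell-free format rather than USP2a or CHOP2; nearly all actives have a fitted effect of over 55% in size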", "details": "purified enterokinase, fluorogenic substrate, 485/531 nm; series mostly up to 38.3 µM", "outline": "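Fluorescence (485/531 nm) read 10 min after adding 25nM reporter substrate to 50 pM activated EK preincubated 30 min RT with compound; Tris pH 8.0/CaCl2/CHAPS buffer. Data normalized to buffer-alone inhibition; concentration-response curves fitted.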"}
{"smiles": "CCC(C(=O)Nc1nnc(-c2ccco2)s1)c1ccccc1", "note": "(stereo not given)", "Potency": "inactive"}
{"smiles": "C=CCSC1=N/C(=C\\C=C\\c2ccco2)C(=O)S1", "Potency": "7.94 µM (active)"}
{"smiles": "O=c1oc2c(CN3CCCCC3)c(O)ccc2c2c1CCCCC2", "Potency": "inactive"}
{"smiles": "CC(C)(C)C1CCC(=NNC(=O)CN(c2ccccc2)S(C)(=O)=O)CC1", "note": "(stereo not given)", "Potency": "inactive"}
{"smiles": "O=C1c2ccccc2CCC12N=NCC2c1ccc(Br)cc1", "note": "(stereo not given)", "Potency": "inactive"}
{"smiles": "CCCC(=O)Nc1ccc(N2CCN(C(=O)c3cc4ccccc4o3)CC2)cc1", "Potency": "inactive"}
{"smiles": "CNS(=O)(=O)c1cccc(C(=O)OCC(=O)c2cc(C)n(-c3ccc4c(c3)OCO4)c2C)c1", "Potency": "inactive"}
{"smiles": "COCCn1c(SCC(=O)Nc2cc(C)on2)nnc1-c1ccccc1", "Potency": "inactive"}
{"smiles": "COC(=O)CC1Oc2ccc(C)cc2NC1=O", "note": "(stereo not given)", "Potency": "inactive"}
{"smiles": "C[C@@H]1CN([C@@H](C)CO)C(=O)c2cc(NC(=O)CCC(F)(F)F)ccc2O[C@H]1CN(C)S(=O)(=O)c1ccc(Cl)cc1", "Potency": "inactive"}
{"smiles": "CCOC(=O)c1c(C)[nH]c(C(=O)COC(=O)CSC)c1C", "Potency": "inactive"}
{"smiles": "CCOc1ccc(CCn2c(-c3ccco3)nc3ccccc3c2=O)cc1OCC", "Potency": "inactive"}
{"smiles": "CCOC(=O)C1CCCN(C(=O)c2cc(-c3ccco3)nc3ccccc23)C1", "note": "(stereo not given)", "Potency": "5.62 µM (active)"}
{"smiles": "O=C(CSc1nccc(=O)[nH]1)N1N=C2/C(=C/c3ccco3)CCCC2C1c1ccco1", "note": "(stereo not given)", "Potency": "8.91 µM (active)"}
{"smiles": "COC(=O)c1ccc(CSc2ncnc3ccccc23)o1", "Potency": "inactive"}
{"smiles": "Nc1nc(NCCO)nc(NCC2CCCO2)c1[N+](=O)[O-]", "note": "(stereo not given)", "Potency": "inactive"}
{"smiles": "O=C(O)CC1(CC(=O)Nc2ccc3ccccc3c2)CCCCC1", "Potency": "inactive"}
{"smiles": "CCCOc1ccc(-c2nc(C#N)c(N3CCN(CC)CC3)o2)cc1", "Potency": "inactive"}
{"smiles": "CN=c1scc(-c2ccccc2F)n1/N=C/c1ccc(O)c(O)c1O", "Potency": "10 µM (active)"}
{"smiles": "Cc1cc(NC(=O)COC(=O)CCCOc2ccc(Cl)cc2C)no1", "Potency": "inactive"}
{"smiles": "O=C1NC(=Nc2ccc3ccccc3c2)S/C1=C/c1ccco1", "Potency": "10 µM (active)"}
{"smiles": "O=[N+]([O-])/C(C(Cl)=C(Cl)Cl)=C(\\Sc1ccccc1)N1CCCCC1", "Potency": "inactive"}
{"smiles": "C#CCOCCOCCOCCNc1nc(N2CCN(C(=O)CCCCCCCCCCNC(=O)[C@@H](CCC(=O)O)n3cc(CCCCCN)nn3)CC2)nc(N2CCN(C(=O)CCCCCCCCCCNC(=O)[C@H](CCCCN)n3cc(C[C@@H](C)CC)nn3)CC2)n1", "Potency": "5.62 µM (active)"}
{"smiles": "CCC(C)NC(=O)C1CN(S(=O)(=O)c2ccccc2)CCN1S(=O)(=O)c1ccccc1", "note": "(stereo not given)", "Potency": "inactive"}
{"smiles": "COc1ccc(NC(=O)CSc2nnc(-c3ccccc3Cl)n2Cc2ccco2)c(OC)c1", "Potency": "inactive"}
{"smiles": "COC(=O)c1cc2sc(Cl)cc2n1Cc1nc(-c2ccccc2)oc1C", "Potency": "inactive"}
{"smiles": "COc1ccccc1C(=O)N1CCN=C1SC", "Potency": "inactive"}
{"smiles": "CCOC(=O)N1CCN(C(=O)c2cc3c(ccc4ccccc43)oc2=O)CC1", "Potency": "inactive"}
{"smiles": "O=C(CSc1ccc(Br)c2cccc(Cl)c12)Nc1ccc(S(=O)(=O)Nc2nccs2)cc1", "Potency": "11.2 µM (active)"}
{"smiles": "CNc1nc(OCCNC(=O)Nc2ccccc2)nc(N2CCOCC2)n1", "Potency": "inactive"}
{"smiles": "Cn1ccc(=Nc2ccc(NC(=O)c3ccc(N=c4ccn(C)c5ccc([N+](=O)[O-])cc45)cc3)cc2)cc1", "Potency": "inactive"}
{"smiles": "O=C1S/C(=C\\C=C\\c2ccco2)C(=O)N1c1ccc(O)cc1", "Potency": "10 µM (active)"}
{"smiles": "COc1ccc(Cc2nnc(NC(=O)Cc3cccs3)s2)cc1", "Potency": "1.78 µM (active)"}
{"smiles": "CC(C)CC(=O)Nc1cccc(-c2nc3ccccc3o2)c1", "Potency": "inactive"}
{"smiles": "O=C(NCCC1=CCCCC1)C1CCCN(S(=O)(=O)c2cnc[nH]2)C1", "note": "(stereo not given)", "Potency": "inactive"}
{"smiles": "CC(=O)c1cccc(NC(=O)C(C)OC(=O)c2cc(=O)[nH]c3ccccc23)c1", "note": "(stereo not given)", "Potency": "1 µM (active)"}
{"smiles": "O=C1N=c2ccccc2=C1c1sc(Nc2ccc(O)cc2)nc1O", "Potency": "8.91 µM (active)"}
{"smiles": "CCOC(=O)Nc1nnc(CCc2ccccc2)s1", "Potency": "inactive"}
{"smiles": "Cc1c(O)c(CN2CCCC2)cc2c3c(c(=O)oc12)CCC3", "Potency": "inactive"}
{"smiles": "COc1ccc(C(=O)N/C(=C\\c2cccs2)C(=O)N2CCN(C)CC2)cc1OC", "Potency": "inactive"}
